Assay outcomes from PubChem.
Compounds with a hit are over-represented: about 15% of the library has one in this group of screens.
Sm TGR block = S. mansoni TGR enzyme inhibition. purified TGR, DTNB reduction, TNB absorbance 405 nm. Potency, µM (titrated, usually from 114 µM), actives largely listed as inhibitors. hit rate 3% among 360,000; also: nearly all actives have a fitted effect of over 60% in size
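TGR 20 nM + NADPH 100 uM (dispensed conc.), cpd preinc 15 min RT; start with NADPH (500 uM addition) then DTNB (15 mM addition). Kinetic TNB absorbance, 405 nm filter. Four-parameter Hill fit across titration.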
HCMV antiviral = blocks human cytomegalovirus replication. HFF cells, HCMV-luciferase reporter, 72 h; hits give low values. activity change, negative = inhibition, % at 57.5 µM. hit rate 4.5% among 410,000; in the data active = activity change below about -60%; inconclusive = no clear call, values can overlap the other calls; inactive = above about -39%
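Compounds were evaluated in HFFs infected with an HCMV luciferase reporter virus (MOI 1 PFU/cell). Luciferase in lysates collected 72 h post infection served as the replication measure.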
HCV inhibitor = blocks hepatitis C virus. Huh7.5.1 HCVcc-Cre infection, luciferase reporter, 44 h. hit rate 3.4% among 340,000. Potency, µM (top dose mostly 41.8 µM), usual class: inhibitors. AID 651820
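Infectious HCVcc-Cre (~0.5 moi) was added to cells just after compound, with cells seeded 4 h earlier at 1,000 per well. Luciferase activity after 44 h culture reported infection; substrate was incubated 15 min at room temperature before reading.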
Pf growth 96h = inhibits malaria parasite growth, 96 h | hit rate 6.9% among 320,000 | Potency, µM (doses to about 28.7 µM), hits mostly inhibitors | P. falciparum luciferase reporter growth, 96 h
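P. falciparum expressing integrated firefly luciferase, in erythrocytes at 2% hematocrit, 0.05% parasitemia, incubated with compounds 96 h at 37 C, 5% CO2. Growth inhibition read as loss of luminescence; two-generation exposure targets delayed-death apicoplast inhibitors.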
Pf growth 48h = inhibits P. falciparum growth in the first generation, 48 h. Potency, µM (series often up to 28.7 µM), usual class: inhibitors. P. falciparum luciferase growth in erythrocytes, 48 h. hit rate 5.9% among 310,000. AID 504832
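Growth was read as firefly luciferase luminescence after a 48 h, 37 C, 5% CO2 exposure of compounds to reporter-bearing P. falciparum cultures (0.1% parasitemia, 2% hematocrit final) in Albumax-supplemented RPMI 1640.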
SARS PLP yeast = blocks SARS-CoV papain-like protease in a yeast assay; hit rate 0.19% among 330,000; AID 485353; Potency, µM (top dose mostly 32.9 µM), actives largely listed as activators; S. cerevisiae expressing SARS-CoV PLpro, growth rescue; calls by dose curve; also: nearly all actives have a fitted effect of over 55% in size
A number is an active result; 0 = inactive; ? = inconclusive; - = no result given. Unless noted, calls follow the shape of the dose curve; as a rule, active = well fitted curve in the direction sought with a large enough effect; inconclusive = small, poorly fitted or top-dose-only effect, or another doubt; inactive = no such curve, though single readings can be large; an effect the other way counts as inactive or inconclusive.

SMILES | Sm TGR block | HCMV antiviral | HCV inhibitor | Pf growth 96h | Pf growth 48h | SARS PLP yeast
CCOc1ccc(/C=N/NC(=O)c2nnn(-c3nonc3N)c2-c2ccc(OCC)cc2)cc1 | 0 | 0 | ? | 0 | 0 | 0
CCN(CC)C(=O)C1=C(C)Nc2nc3ccccc3n2C1c1cccc(Cl)c1 (stereo not drawn) | 0 | 0 | - | - | - | -
COc1ccc2c(c1OC)CN1CCc3cc4c(cc3C1C2)OCO4 (stereo not drawn) | 0 | -87 | 0 | ? | ? | 0
Cc1ccc(C)c(S(=O)(=O)N2CCCC2CNC(=O)c2ccc([N+](=O)[O-])cc2)c1 (stereo not drawn) | 0 | 0 | 11µM | ? | 10µM | 0
COCCNC(=O)CN(C(=O)CCC(=O)Nc1ccccn1)c1ccc(C)cc1C | 0 | 0 | 0 | 0 | 0 | 0
COc1cc(-c2nnc(SCc3c(F)cccc3Cl)o2)cc(OC)c1OC | 0 | - | 35µM | - | ? | 0
O=C1NC(=O)N(c2ccc(Cl)cc2)C(=O)/C1=C\c1ccc(Sc2nc3ccccc3[nH]2)o1 | 8.9µM | 0 | 0 | 0 | 0 | 0
Cc1ccc(C)c(OCC(=O)Nc2cc(NC(=O)COc3cc(C)ccc3C)cc(C(=O)O)c2)c1 | 0 | 0 | 0 | 8.28µM | 0 | 0
C#CCOCCOCCOCCNc1nc(N2CCN(C(=O)CCCCCCCCCCNC(=O)Cn3cc(CCCCCN)nn3)CC2)nc(N2CCN(C(=O)CCCCCCCCCCNC(=O)[C@H]([C@@H](C)CC)n3cc(CCCCCN)nn3)CC2)n1 | 45µM | - | ? | ? | 10µM | 0
COc1ccc(C2NC(=S)NC3=C2CCc2cc(OC)ccc23)cc1 (stereo not drawn) | 0 | 0 | ? | 5.9µM | ? | 0
COc1ccc(/C=N/Nc2nc(-c3ccc(C)cc3)c(NC(C)=O)s2)cc1OC | 0 | 0 | 0 | 1.2µM | 1.2µM | 0
COc1ccc(CNS(=O)(=O)c2ccc(-c3ccc(=O)[nH]n3)o2)cc1 | 89.1µM | 0 | 0 | 0 | 0 | 0
O=C(O)CCc1ccc(-c2ccc(Cl)cc2)n1-c1cccc(C(F)(F)F)c1 | 25µM | 0 | - | - | - | -
Nc1ccc(Cl)cc1C(=O)c1ccccc1 | 0 | 0 | 0 | 0 | 0 | 0
Cc1onc(-c2ccccc2)c1C(=O)c1c[nH]c(C(=O)NCc2ccncc2)c1 | 0 | ? | ? | 0 | 0 | 0
CCN1CCN(C(c2cccc(F)c2)c2c(O)cc(C)n(CCOC)c2=O)CC1 (stereo not drawn) | 4µM | 0 | - | - | - | -
O=C(O)c1ccc(N=NN2CCCC2)cc1 | 0 | 0 | 0 | 0 | 0 | 0
C#CCN1CC(=O)N(COC(=O)[C@@H]2[C@@H](C=C(C)C)C2(C)C)C1=O | - | - | - | 0 | 0 | -
Cc1cc(=O)oc(C)c1C(=O)NNC(=O)C1(C)CC1Br (stereo not drawn) | 0 | 0 | 0 | 0 | 0 | 0
CC(=O)NC12CC3CC(C1)CC(C(=O)N1CCN(c4ncccn4)CC1)(C3)C2 | - | 0 | 0 | - | - | -
CCc1ccc(NC(=O)Cn2c(=O)oc3cc(S(=O)(=O)N4CCCCCC4)ccc32)cc1 | 0 | 0 | - | - | - | -
O=C(NC1CCCCCC1)C(=S)NCCc1ccccc1 | 0 | 0 | 0 | 10.4µM | 0 | 0
O=C(NCc1ccccc1)C(c1ccc(O)cc1)N(C(=O)Cn1nnc(-c2cccs2)n1)c1ccc2c(c1)OCCO2 (stereo not drawn) | 0 | 0 | ? | 0 | 11.7µM | 0
Cc1sc2c(c1C)C(c1cccs1)=NCC(=O)N2CC(=O)NCc1cccs1 | 0 | 0 | ? | - | ? | 0
N=c1c2ccccc2nc2n1CCCCC2 | - | 0 | - | - | - | -
SMILES | Sm TGR block | HCMV antiviral | HCV inhibitor | Pf growth 96h | Pf growth 48h | SARS PLP yeast
CC(C)(C)NC(=O)CCCCCCCC(=O)NC(C)(C)C | 0 | 0 | 0 | 0 | 0 | 0
Cc1ccc2nc(C3CCCCC3)c(Cc3ccccc3C(F)(F)F)n2c1 | - | -70 | - | - | - | -
O=C(CSc1nnc(-c2ccccn2)o1)Nc1ccccc1 | - | 0 | 0 | ? | 0 | 0
Cc1cccc(NC(=O)C(=O)NNC(=O)c2ccc(C(C)(C)C)cc2)c1 | 0 | 0 | 0 | ? | 0 | 0
CSc1nccc(NC(=O)c2cccc(Br)c2)n1 | 0 | 0 | 10µM | 0 | 0 | 0
O=C(CSC1=Nc2ccccc2C2=NC(Cc3ccccc3)C(=O)N12)Nc1ccccc1C(F)(F)F (stereo not drawn) | 0 | 0 | - | - | - | -
N#CCCn1c(SCC(=O)N2CCN(S(=O)(=O)c3ccccc3)CC2)nc2ccccc21 | 0 | 0 | 0 | - | ? | 0
